Measurements as given in PubChem BioAssay (EPA / NIEHS).
“And” between values parts separate entries of the source, which are not always exact repeats. Equal entries are not always repeated. More than one record can exist for a structure, and the calls need not agree. The source made the active and inactive calls. The calls were made as follows: active = hit-call score of the fitted dose curve at least 0.9, where 1 is the maximum; inactive = score below 0.9.

Experiments:
[1] = read-out: Human Leukocyte Antigen - DR isotype (HLADR), HLA-DRA (gene 3122); assay: BSK_BE3C_HLADR: BioMAP Diversity Plus: BE3C Assay for Human Leukocyte Antigen - DR isotype (HLADR) Biomarker Activity (AID 2283032); conditions: primary human bronchial epithelial cells; actives raise or lower the signal
How it was run: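 BioMAP BE3C format: human bronchial epithelium, 24 h compound treatment, ELISA detection of HLA-DR, with bidirectional analysis relative to DMSO.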

[2] = read-out: Vascular cell adhesion molecule 1 (VCAM1), VCAM1 (gene 7412); assay: BSK_4H_VCAM1: BioMAP Diversity Plus: 4H Assay for Vascular cell adhesion molecule 1 (VCAM1) Biomarker Activity (AID 2283033); conditions: primary human endothelial cells (HUVEC); actives raise or lower the signal;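 as to outcome: cell-surface VCAM-1 protein measured by ELISA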
How it was run: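 In this human endothelial (HUVEC) system, biomarker ELISA was run 24 h after compound addition, and total protein in parallel wells was assessed by SRB at 560 nm; DMSO served as negative control.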

[3] = read-out: Monokine induced gamma interferon (MIG), CXCL9 (gene 4283); assay: BSK_BE3C_MIG: BioMAP Diversity Plus: BE3C Assay for Monokine induced gamma interferon (MIG) Biomarker Activity (AID 2283035); conditions: primary human bronchial epithelial cells; actives raise or lower the signal;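 as to outcome: MIG protein measured by ELISA in BE3C cultures after 24 h of dosing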
How it was run: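 ELISA quantified MIG after 24 h exposure of primary bronchial epithelial cultures, analysed in both directions relative to DMSO. Cytotoxicity tracked in parallel cultures by sulforhodamine B staining.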

[4] = read-out: Plasminogen activator inhibitor-1 (PAI1), SERPINE1 (gene 5054); assay: BSK_BE3C_PAI1: BioMAP Diversity Plus: BE3C Assay for Plasminogen activator inhibitor-1 (PAI1) Biomarker Activity (AID 2283037); conditions: primary human bronchial epithelial cells; actives raise or lower the signal
How it was run: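 In this multiplexed primary-cell system, bronchial epithelial cells receive test chemical and are sampled at 24 h. PAI-1 is read by ELISA, with DMSO serving as negative control for bidirectional fitting.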

[5] = read-out: urokinase plasminogen activator (uPA), PLAU (gene 5328); assay: BSK_BE3C_uPA: BioMAP Diversity Plus: BE3C Assay for urokinase plasminogen activator (uPA) Biomarker Activity (AID 2283038); conditions: primary human bronchial epithelial cells; actives raise or lower the signal;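 as to outcome: uPA protein level quantified by ELISA in cell cultures; uPA read one day after compound addition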
How it was run: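 Using confluent primary human lung bronchial epithelial cultures, we dosed chemicals, waited 24 h, then ran a uPA ELISA, fitting bidirectionally against DMSO.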

[6] = read-out: Urokinase-type plasminogen activator receptor (uPAR), PLAUR (gene 5329); assay: BSK_BE3C_uPAR: BioMAP Diversity Plus: BE3C Assay for Urokinase-type plasminogen activator receptor (uPAR) Biomarker Activity (AID 2283039); conditions: primary human bronchial epithelial cells; actives raise or lower the signal;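 as to outcome: uPAR protein level measured by ELISA on the cells; cells exposed to compound for one day before measurement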
How it was run: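 Chemically treated human bronchial epithelial cells (lung primary) are assayed for uPAR by ELISA after 24 h, with data fitted in both directions using DMSO as negative control.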

[7] = read-out: Interleukin-6 (IL6), IL6 (gene 3569); assay: BSK_CASM3C_IL6: BioMAP Diversity Plus: CASM3C Assay for Interleukin-6 (IL6) Biomarker Activity for (AID 2283040); conditions: primary human coronary artery smooth muscle cells; actives raise or lower the signal
[8] = read-out: Tissue plasminogen activator (tPA), PLAT (gene 5327); assay: BSK_BE3C_tPA: BioMAP Diversity Plus: BE3C Assay for Tissue plasminogen activator (tPA) Biomarker Activity (AID 2283041); conditions: primary human bronchial epithelial cells; actives raise or lower the signal;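 as to outcome: tPA level quantified by ELISA one day after compound addition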
How it was run: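 Using human lung primary bronchial epithelial cells, tPA was measured by ELISA 24 h after dosing; data fitted relative to DMSO.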

[9] = read-out: Vascular endothelial growth factor receptor 2 (Homo sapiens) (UniProt P35968); assay: BSK_4H_VEGFRII: BioMAP Diversity Plus: 4H Assay for Vascular endothelial growth factor receptor 2 (VEGFR2) Biomarker Activity (AID 2283031); conditions: primary human endothelial cells (HUVEC); actives raise or lower the signal;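 as to AC50: cell-surface VEGFR2 protein level quantified by ELISA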
How it was run: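 In this multiplexed HUVEC system, biomarker ELISA was performed after 24 h chemical exposure. Parallel SRB staining (TCA fixation, 560 nm) tracked cytotoxicity; DMSO served as baseline.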

[10] = read-out: Interferon-gamma inducible Protein 10 (IP10), CXCL10 (gene 3627); assay: BSK_BE3C_IP10: BioMAP Diversity Plus: BE3C Assay for Interferon-gamma inducible Protein 10 (IP10) Biomarker Activity (AID 2283034); conditions: primary human bronchial epithelial cells; actives raise or lower the signal
How it was run: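 BE3C cells (human bronchial epithelial, primary); 24 h exposure; ELISA for IP-10; DMSO-referenced bidirectional fit.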

In the case of `CCOC(=O)C(C#N)=C(c1ccccc1)c1ccccc1`, the outcome [1] is reported as “inactive”, the AC50 [2] is reported as 36.9 µM (active) and the outcome [2] is reported as “inactive”. For the same compound, the outcome [3] was “inactive”, the outcome [4] was “inactive” and the outcome [5] was “inactive”. For the same compound, the outcome [6] was “inactive”, the outcome [7] was “inactive” and the outcome [8] was “inactive”.
For `C=C(C)C(=O)OCCOCCOCCOCCOC(=O)C(=C)C`, the outcome [9] was “inactive”, the outcome [1] was “inactive” and the outcome [2] was “inactive”. For the same compound, the outcome [3] was “inactive”, the outcome [4] was “inactive” and the outcome [5] was “inactive”. For the same compound, the outcome [6] was “inactive”, the outcome [7] was “inactive” and the outcome [8] was “inactive”.
`CCCCOC(=O)CCCCCCCC(=O)OCCCC` was tested, and the outcome [1] was “inactive”, the outcome [2] was “inactive” and the outcome [10] was “inactive”. For the same compound, the outcome [3] was “inactive”, the outcome [4] was “inactive” and the outcome [5] was “inactive”. For the same compound, the outcome [6] was “inactive”, the outcome [7] was “inactive” and the outcome [8] was “inactive”.
With `CCCCN(CCCC)C(=O)N(CCCC)CCCC` the AC50 [1] was 12.5 µM (active), the AC50 [2] was 23.7 µM (active) and the AC50 [10] was 9.08 µM (active). The AC50 [3] was 20 µM (active), the AC50 [4] was 9.25 µM (active) and the AC50 [5] was 9.69 µM (active). The AC50 [6] was 7.37 µM (active), the AC50 [7] was 20 µM (active) and the AC50 [8] was 6.94 µM (active).
With `Oc1c(Cl)cc(Cl)c(Cl)c1Cc1c(O)c(Cl)cc(Cl)c1Cl` the AC50 [1] was 0.634 µM (active), the AC50 [2] was 12.8 µM (active) and the AC50 [3] was 8.39 µM (active). For the same compound, the AC50 [4] was 3.97 µM (active), the outcome [5] was “inactive” and the AC50 [6] was 20 µM (active). The AC50 [7] was 7.83 µM (active) and the outcome [8] was “inactive”.
With `CCCCCCC(CO)CCCC` (stereo not drawn) the outcome [9] was “inactive”, the outcome [1] was “inactive” and the outcome [2] was “inactive”. The outcome [3] was “inactive”, the outcome [4] was “inactive” and the outcome [5] was “inactive”. For the same compound, the outcome [6] was “inactive”, the outcome [7] was “inactive” and the outcome [8] was “inactive”.
With `CC(CN=Cc1ccccc1O)N=Cc1ccccc1O` (stereo not drawn) the outcome [1] was “inactive”, the outcome [2] was “inactive” and the outcome [3] was “inactive”. For the same compound, the outcome [4] was “inactive”, the outcome [5] was “inactive” and the outcome [6] was “inactive”. The AC50 [7] was 8.95 µM (active), the outcome [7] was “inactive” and the AC50 [8] was 8.3 µM (active). The outcome [8] was “inactive”.
`C=C(C)C(=O)OCCOCCOCCOC(=O)C(=C)C` was tested, and the outcome [9] was “inactive”, the AC50 [1] was 3.97 µM (active) and the outcome [2] was “inactive”. The outcome [3] was “inactive”, the outcome [4] was “inactive” and the outcome [5] was “inactive”. For the same compound, the outcome [6] was “inactive”, the outcome [7] was “inactive” and the outcome [8] was “inactive”.
In the case of `C=C(C)[C@H]1CC=C(C)C(=O)C1`, the outcome [1] is reported as “inactive”, the outcome [2] is reported as “inactive” and the outcome [3] is reported as “inactive”. For the same compound, the outcome [4] was “inactive”, the outcome [5] was “inactive” and the outcome [6] was “inactive”. The outcome [7] was “inactive” and the outcome [8] was “inactive”.
In the case of `O=C1OC[C@H](Cc2cccc(O)c2)[C@H]1Cc1cccc(O)c1`, the outcome [1] is reported as “inactive”, the outcome [2] is reported as “inactive” and the outcome [10] is reported as “inactive”. For the same compound, the outcome [3] was “inactive”, the outcome [4] was “inactive” and the outcome [5] was “inactive”. The outcome [6] was “inactive”, the outcome [7] was “inactive” and the outcome [8] was “inactive”.
With `O=C1OC2(c3ccccc31)c1ccc(O)c(Br)c1Oc1c2ccc(O)c1Br` the AC50 [9] was 13.7 µM (active), the AC50 [1] was 10.3 µM (active) and the AC50 [2] was 20 µM (active). The outcome [3] was “inactive”, the outcome [4] was “inactive” and the outcome [5] was “inactive”. The outcome [6] was “inactive”, the outcome [7] was “inactive” and the AC50 [8] was 20 µM (active).
In the case of `Clc1cc(Cl)c(-c2c(Cl)c(Cl)cc(Cl)c2Cl)cc1Cl`, the AC50 [9] is reported as 10 µM (active), the AC50 [1] is reported as 12.9 µM (active) and the AC50 [2] is reported as 8.56 µM (active). For the same compound, the outcome [3] was “inactive”, the AC50 [4] was 10 µM (active) and the outcome [5] was “inactive”. For the same compound, the AC50 [6] was 1.98 µM (active), the outcome [7] was “inactive” and the outcome [8] was “inactive”.
`C1=CC2C3C=CC(C3)C2C1` (stereo not drawn) was tested, and the outcome [1] was “inactive”, the outcome [2] was “inactive” and the outcome [10] was “inactive”. For the same compound, the outcome [3] was “inactive”, the outcome [4] was “inactive” and the outcome [5] was “inactive”. For the same compound, the outcome [6] was “inactive”, the outcome [7] was “inactive” and the outcome [8] was “inactive”.
In the case of `CCCCCC(C=O)=Cc1ccccc1`, the AC50 [1] is reported as 33.1 µM (active), the AC50 [2] is reported as 30.5 µM (active) and the outcome [3] is reported as “inactive”. For the same compound, the outcome [4] was “inactive”, the outcome [5] was “inactive” and the outcome [6] was “inactive”. For the same compound, the AC50 [7] was 32 µM (active) and the outcome [8] was “inactive”.
In the case of `CC(=O)Nc1ccc(C(=O)CCl)cc1`, the AC50 [1] is reported as 15.1 µM (active), the AC50 [2] is reported as 6.74 µM (active) and the AC50 [3] is reported as 33.3 µM (active). For the same compound, the outcome [4] was “inactive”, the outcome [5] was “inactive” and the AC50 [6] was 31.7 µM (active). The AC50 [7] was 10.6 µM (active).
In the case of `IC(I)I`, the outcome [1] is reported as “inactive”, the outcome [2] is reported as “inactive” and the outcome [3] is reported as “inactive”. For the same compound, the outcome [4] was “inactive”, the outcome [5] was “inactive” and the outcome [6] was “inactive”. The outcome [7] was “inactive” and the outcome [8] was “inactive”.
In the case of `CC(C)(C)CC(C)(C)c1ccc(OCCOCC[N+](C)(C)Cc2ccccc2)cc1`, the AC50 [1] is reported as 7.59 µM (active), the AC50 [2] is reported as 7.35 µM (active) and the AC50 [3] is reported as 8.97 µM (active). The AC50 [4] was 0.992 µM (active), the AC50 [5] was 5 µM (active) and the AC50 [6] was 3.16 µM (active). For the same compound, the AC50 [7] was 8 µM (active) and the outcome [8] was “inactive”.
In the case of `CC(C=O)Cc1ccc(C(C)(C)C)cc1` (stereo not drawn), the AC50 [9] is reported as 32.9 µM (active), the AC50 [1] is reported as 28.9 µM (active) and the AC50 [2] is reported as 34.5 µM (active). For the same compound, the outcome [3] was “inactive”, the outcome [4] was “inactive” and the outcome [5] was “inactive”. The outcome [6] was “inactive”, the AC50 [7] was 28.5 µM (active) and the AC50 [8] was 24.8 µM (active).
For `C=CC(C)(O)CCC=C(C)C` (stereo not drawn), the outcome [1] was “inactive”, the outcome [2] was “inactive” and the outcome [10] was “inactive”. For the same compound, the outcome [3] was “inactive”, the outcome [4] was “inactive” and the outcome [5] was “inactive”. For the same compound, the outcome [6] was “inactive”, the outcome [7] was “inactive” and the outcome [8] was “inactive”.
For `CS(=O)(=O)c1ccc(C2=C(c3ccccc3)C(=O)OC2)cc1`, the outcome [1] was “inactive”, the outcome [2] was “inactive” and the outcome [3] was “inactive”. The outcome [4] was “inactive”, the outcome [5] was “inactive” and the outcome [6] was “inactive”. The outcome [7] was “inactive” and the outcome [8] was “inactive”.
In the case of `CC(C)(N=C=O)c1cccc(C(C)(C)N=C=O)c1`, the outcome [1] is reported as “inactive”, the outcome [2] is reported as “inactive” and the outcome [3] is reported as “inactive”. The outcome [4] was “inactive”, the outcome [5] was “inactive” and the outcome [6] was “inactive”. For the same compound, the outcome [7] was “inactive” and the outcome [8] was “inactive”.
For `CC1(C)CCC[C@]2(C)[C@H]3CCO[C@]3(C)CC[C@@H]12`, the AC50 [1] was 23.9 µM (active) and 28.6 µM (active), the AC50 [2] was 30.4 µM (active) and the outcome [2] was “inactive”. The outcome [10] was “inactive”, the outcome [3] was “inactive” and the AC50 [4] was 36.4 µM (active). For the same compound, the outcome [4] was “inactive”, the AC50 [5] was 26.2 µM (active) and the outcome [5] was “inactive”. The outcome [6] was “inactive”, the AC50 [7] was 31.5 µM (active) and 16.6 µM (active) and the AC50 [8] was 23 µM (active) and 20 µM (active).
